The source of these data is publication PMC5700166.

Where a chain is given by its changes, count along the chain named.

Holding throughout (experiment): protein-binding microarray (PBM); PBM: ~300 nM protein, 6 mM HEPES pH 7.8, 80 mM KCl, 0.5 mM EDTA, 0.5 mM EGTA, 6% glycerol, 35 ng/ul poly-dIdC, 1% milk, 1 h, room temperature; Ap Aiptasia and Nv Nematostella (sea anemones) / Co Capsaspora / Aq Amphimedon (sponge) / Dm Drosophila / Hu human; RHD is the Rel homology domain; high values mean tight binding
Common to all, as to conditions: dsDNA, one strand shown

The target of one experiment is T1, GST-Ap-NF-kB RHD (Exaiptasia pallida (Aiptasia), UniProt A0A913YAJ5 2-422).
T1 sequence: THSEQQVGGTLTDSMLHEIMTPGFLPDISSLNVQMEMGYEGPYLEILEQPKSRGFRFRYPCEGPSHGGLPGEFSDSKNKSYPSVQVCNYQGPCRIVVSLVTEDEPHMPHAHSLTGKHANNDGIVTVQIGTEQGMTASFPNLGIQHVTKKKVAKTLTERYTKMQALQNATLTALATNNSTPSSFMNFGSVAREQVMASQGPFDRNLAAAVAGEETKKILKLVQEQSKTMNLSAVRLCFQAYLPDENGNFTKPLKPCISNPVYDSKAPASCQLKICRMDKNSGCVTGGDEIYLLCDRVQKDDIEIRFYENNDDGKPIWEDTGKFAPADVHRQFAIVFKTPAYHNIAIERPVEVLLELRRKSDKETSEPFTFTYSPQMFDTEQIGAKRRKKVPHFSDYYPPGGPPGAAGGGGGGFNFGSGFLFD

Experiment [1] addresses T2, GST-Nv-NF-kB (Cys allele) (Nematostella vectensis, UniProt E5G601 2-411).
T2 sequence: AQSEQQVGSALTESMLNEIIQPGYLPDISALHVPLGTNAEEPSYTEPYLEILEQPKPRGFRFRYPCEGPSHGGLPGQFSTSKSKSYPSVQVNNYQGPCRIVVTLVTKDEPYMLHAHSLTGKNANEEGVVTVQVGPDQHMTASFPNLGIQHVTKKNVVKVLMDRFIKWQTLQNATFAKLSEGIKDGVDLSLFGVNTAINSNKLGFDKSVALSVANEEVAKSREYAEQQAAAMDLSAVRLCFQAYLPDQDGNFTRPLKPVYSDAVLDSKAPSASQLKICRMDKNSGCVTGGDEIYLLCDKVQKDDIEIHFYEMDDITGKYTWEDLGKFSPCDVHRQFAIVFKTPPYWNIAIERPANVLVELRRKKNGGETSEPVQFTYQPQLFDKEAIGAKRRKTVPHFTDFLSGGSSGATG

Experiment [2] addresses T3, GST-Nv-NF-kB (Ser allele) (Nematostella vectensis, UniProt A7UNT2 2-411).
T3 sequence: T2 sequence with Q21R, C66S, S207N, E215Q, V217A, E225K, A268E, D399E

Another experiment addresses T4, GST-Co-NF-kB (Capsaspora owczarzaki, UniProt F1ARL5 200-546).
T4 sequence: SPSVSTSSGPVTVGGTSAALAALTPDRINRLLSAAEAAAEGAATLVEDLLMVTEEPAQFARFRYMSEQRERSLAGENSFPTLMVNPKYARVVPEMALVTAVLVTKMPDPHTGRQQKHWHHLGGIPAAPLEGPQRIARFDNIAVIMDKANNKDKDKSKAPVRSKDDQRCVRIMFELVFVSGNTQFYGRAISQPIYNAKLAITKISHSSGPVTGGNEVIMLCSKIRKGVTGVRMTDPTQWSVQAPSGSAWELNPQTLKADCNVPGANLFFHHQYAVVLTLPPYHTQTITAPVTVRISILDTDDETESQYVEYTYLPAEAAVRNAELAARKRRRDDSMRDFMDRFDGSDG

The target in a further experiment is T5, GST-Dm-Relish (Drosophila melanogaster, UniProt Q94527 99-473).
T5 sequence: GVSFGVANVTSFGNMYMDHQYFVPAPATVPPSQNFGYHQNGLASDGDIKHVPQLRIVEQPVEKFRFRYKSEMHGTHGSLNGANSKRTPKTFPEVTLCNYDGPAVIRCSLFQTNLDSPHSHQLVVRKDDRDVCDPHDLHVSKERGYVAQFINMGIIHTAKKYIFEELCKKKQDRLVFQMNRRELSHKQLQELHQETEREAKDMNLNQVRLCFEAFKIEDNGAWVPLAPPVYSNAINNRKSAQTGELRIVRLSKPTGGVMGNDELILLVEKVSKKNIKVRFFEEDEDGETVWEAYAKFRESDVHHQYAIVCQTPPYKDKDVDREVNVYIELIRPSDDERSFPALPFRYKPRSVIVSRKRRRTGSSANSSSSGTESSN

In a further experiment the target is T6, GST-Aq-NF-kB (Amphimedon queenslandica, UniProt A9Y5G7 2-389).
T6 sequence: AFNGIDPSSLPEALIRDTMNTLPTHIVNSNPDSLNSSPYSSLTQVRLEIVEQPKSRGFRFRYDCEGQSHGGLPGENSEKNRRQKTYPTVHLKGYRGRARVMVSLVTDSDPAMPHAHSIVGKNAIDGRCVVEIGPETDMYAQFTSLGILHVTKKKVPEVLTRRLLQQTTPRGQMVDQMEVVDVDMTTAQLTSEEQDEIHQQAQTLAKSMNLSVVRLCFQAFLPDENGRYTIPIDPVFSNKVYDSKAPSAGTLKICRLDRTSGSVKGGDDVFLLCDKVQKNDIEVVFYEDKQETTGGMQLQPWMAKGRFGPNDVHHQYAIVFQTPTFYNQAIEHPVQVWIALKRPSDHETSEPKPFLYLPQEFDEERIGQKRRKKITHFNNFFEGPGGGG

In a further experiment the target is GST-Hu-p50 (Homo sapiens, UniProt P19838 7-356).
Sequence of GST-Hu-p50 (P19838 7-356): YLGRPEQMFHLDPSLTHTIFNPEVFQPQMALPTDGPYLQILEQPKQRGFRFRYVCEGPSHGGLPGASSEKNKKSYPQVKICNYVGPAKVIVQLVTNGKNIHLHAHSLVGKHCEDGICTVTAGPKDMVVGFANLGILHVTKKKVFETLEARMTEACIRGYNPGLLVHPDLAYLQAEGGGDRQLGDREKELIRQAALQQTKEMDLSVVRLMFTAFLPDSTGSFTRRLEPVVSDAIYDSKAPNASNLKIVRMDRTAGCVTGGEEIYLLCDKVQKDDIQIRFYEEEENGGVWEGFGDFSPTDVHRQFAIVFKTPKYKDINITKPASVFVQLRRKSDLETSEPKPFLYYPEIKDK

As to “CCGATTAACATCAGGATTCCCCCTGATGTTAATCGGGTCTTGATTCGCTTGACGCTGCTG”, the binding signal with GST-Ap-NF-kB RHD is 11.3 z-score; in experiment [1], 10.5 z-score; in experiment [2], 9.81 z-score; in the experiment with GST-Co-NF-kB, 8.01 z-score; in the experiment with GST-Dm-Relish, 10.2 z-score; with GST-Aq-NF-kB, 8.67 z-score. Further, the binding signal with GST-Hu-p50 was found to be 7.26 z-score.

As for “CCGATTAACATCAGGGGATCACCTGATGTTAATCGGGTCTTGATTCGCTTGACGCTGCTG”, the binding signal in the experiment with GST-Ap-NF-kB RHD amounted to 7.26 z-score; in experiment [1] it was 5.39 z-score; in experiment [2] it was 6.05 z-score; in the experiment with GST-Co-NF-kB, 2.95 z-score; in the experiment with GST-Dm-Relish, 9.04 z-score; with GST-Aq-NF-kB, 6.68 z-score. The sequence also yielded a binding signal with GST-Hu-p50 of 4.71 z-score.

For the sequence “CCGATTAACATCATATTCCCCCATGATGTTAATCGGGTCTTGATTCGCTTGACGCTGCTG”, the binding signal in the experiment with GST-Ap-NF-kB RHD is 6.56 z-score; in experiment [1], 7.4 z-score; in experiment [2] it was 7.13 z-score; in the experiment with GST-Co-NF-kB, 8.84 z-score; with GST-Dm-Relish, 3.91 z-score; in the experiment with GST-Aq-NF-kB, 5.97 z-score. The binding signal with GST-Hu-p50 turned out to be 6.3 z-score.

For “CCGATTAACATCAGCATTCCCCCTGATGTTAATCGGGTCTTGATTCGCTTGACGCTGCTG”, the binding signal with GST-Ap-NF-kB RHD was determined as 7.2 z-score; in experiment [1] it was 7.59 z-score; in experiment [2], 7.61 z-score; with GST-Co-NF-kB it was 6.59 z-score; in the experiment with GST-Dm-Relish, 4.53 z-score; with GST-Aq-NF-kB it was 5.57 z-score. This sequence came in with a binding signal with GST-Hu-p50 of 6.18 z-score.

Turning to “CCGATTAACATCACGGGAAATCCTGATGTTAATCGGGTCTTGATTCGCTTGACGCTGCTG”, the binding signal with GST-Ap-NF-kB RHD was 5.03 z-score; in experiment [1] it was 6.03 z-score; in experiment [2] it was 5.29 z-score; with GST-Co-NF-kB, 4.57 z-score; with GST-Dm-Relish, 6.3 z-score; in the experiment with GST-Aq-NF-kB, 6.18 z-score. Also, in the experiment with GST-Hu-p50, the binding signal is 3.91 z-score.

As to “CCGATTAACATCAGGAATTCCCCTGATGTTAATCGGGTCTTGATTCGCTTGACGCTGCTG”, the binding signal in the experiment with GST-Ap-NF-kB RHD amounted to 11.7 z-score; in experiment [1], 12.5 z-score; in experiment [2], 11.7 z-score; with GST-Co-NF-kB, 7.64 z-score; with GST-Dm-Relish it was 9.99 z-score; with GST-Aq-NF-kB, 11.5 z-score. The binding signal with GST-Hu-p50 was 7.74 z-score.

For the sequence “CCGATTAACATCACCCGCCCCCCTGATGTTAATCGGGTCTTGATTCGCTTGACGCTGCTG”, the binding signal turned out to be 4.08 z-score with GST-Ap-NF-kB RHD; 4.08 z-score in experiment [1]; 2.95 z-score in experiment [2]; 4.02 z-score with GST-Co-NF-kB; 4.78 z-score in the experiment with GST-Dm-Relish; 4.22 z-score in the experiment with GST-Aq-NF-kB. The binding signal with GST-Hu-p50 came out at 3.85 z-score.

With “CCGATTAACATCAGGGAATCCCCTGATGTTAATCGGGTCTTGATTCGCTTGACGCTGCTG”, the binding signal in the experiment with GST-Ap-NF-kB RHD turned out to be 14.7 z-score; in experiment [1], 13.7 z-score; in experiment [2], 14.6 z-score; in the experiment with GST-Co-NF-kB, 6.28 z-score; with GST-Dm-Relish it was 11 z-score; with GST-Aq-NF-kB, 12.1 z-score. The binding signal with GST-Hu-p50 was 8.34 z-score.

As to “CCGATTAACATCAGGAAATCCCCTGATGTTAATCGGGTCTTGATTCGCTTGACGCTGCTG”, the binding signal with GST-Ap-NF-kB RHD amounted to 10.8 z-score; in experiment [1], 12.1 z-score; in experiment [2] it was 12.5 z-score; in the experiment with GST-Co-NF-kB, 4.46 z-score; with GST-Dm-Relish it was 10.3 z-score; in the experiment with GST-Aq-NF-kB, 10.9 z-score. The sequence also yielded a binding signal with GST-Hu-p50 of 8.31 z-score.

Regarding “CCGATTAACATCAAAAATCCCCCTGATGTTAATCGGGTCTTGATTCGCTTGACGCTGCTG”, the binding signal in the experiment with GST-Ap-NF-kB RHD is 11.1 z-score; in experiment [1], 11.4 z-score; in experiment [2] it was 12.8 z-score; in the experiment with GST-Co-NF-kB, 8.5 z-score; with GST-Dm-Relish, 10.1 z-score; with GST-Aq-NF-kB it was 9.28 z-score. In addition, the binding signal with GST-Hu-p50 is 8.05 z-score.

“CCGATTAACATCAGAATTTCCCCTGATGTTAATCGGGTCTTGATTCGCTTGACGCTGCTG”: the binding signal with GST-Ap-NF-kB RHD was determined as 9.18 z-score; in experiment [1], 10.1 z-score; in experiment [2] it was 11.5 z-score; with GST-Co-NF-kB it was 8.73 z-score; with GST-Dm-Relish it was 6.98 z-score; with GST-Aq-NF-kB, 8.28 z-score. In the experiment with GST-Hu-p50, this sequence showed a binding signal of 6.93 z-score.

In the case of “CCGATTAACATCACACATCCCCCTGATGTTAATCGGGTCTTGATTCGCTTGACGCTGCTG”, the binding signal with GST-Ap-NF-kB RHD came out at 4.83 z-score; in experiment [1], 4.4 z-score; in experiment [2], 5.41 z-score; with GST-Co-NF-kB, 4.17 z-score; with GST-Dm-Relish, 3.19 z-score; with GST-Aq-NF-kB, 3.87 z-score. The binding signal with GST-Hu-p50 is 4.48 z-score.
